Experimental findings from ChEMBL document CHEMBL2218924, “A broad activity screen in support of a chemogenomic map for kinase signalling research and drug discovery” (Biochem J, 2013) are described below.

Assay [1] addresses T1, Ephrin type-B receptor 1 (Homo sapiens) (UniProt P54762).
T1 sequence (whole entry): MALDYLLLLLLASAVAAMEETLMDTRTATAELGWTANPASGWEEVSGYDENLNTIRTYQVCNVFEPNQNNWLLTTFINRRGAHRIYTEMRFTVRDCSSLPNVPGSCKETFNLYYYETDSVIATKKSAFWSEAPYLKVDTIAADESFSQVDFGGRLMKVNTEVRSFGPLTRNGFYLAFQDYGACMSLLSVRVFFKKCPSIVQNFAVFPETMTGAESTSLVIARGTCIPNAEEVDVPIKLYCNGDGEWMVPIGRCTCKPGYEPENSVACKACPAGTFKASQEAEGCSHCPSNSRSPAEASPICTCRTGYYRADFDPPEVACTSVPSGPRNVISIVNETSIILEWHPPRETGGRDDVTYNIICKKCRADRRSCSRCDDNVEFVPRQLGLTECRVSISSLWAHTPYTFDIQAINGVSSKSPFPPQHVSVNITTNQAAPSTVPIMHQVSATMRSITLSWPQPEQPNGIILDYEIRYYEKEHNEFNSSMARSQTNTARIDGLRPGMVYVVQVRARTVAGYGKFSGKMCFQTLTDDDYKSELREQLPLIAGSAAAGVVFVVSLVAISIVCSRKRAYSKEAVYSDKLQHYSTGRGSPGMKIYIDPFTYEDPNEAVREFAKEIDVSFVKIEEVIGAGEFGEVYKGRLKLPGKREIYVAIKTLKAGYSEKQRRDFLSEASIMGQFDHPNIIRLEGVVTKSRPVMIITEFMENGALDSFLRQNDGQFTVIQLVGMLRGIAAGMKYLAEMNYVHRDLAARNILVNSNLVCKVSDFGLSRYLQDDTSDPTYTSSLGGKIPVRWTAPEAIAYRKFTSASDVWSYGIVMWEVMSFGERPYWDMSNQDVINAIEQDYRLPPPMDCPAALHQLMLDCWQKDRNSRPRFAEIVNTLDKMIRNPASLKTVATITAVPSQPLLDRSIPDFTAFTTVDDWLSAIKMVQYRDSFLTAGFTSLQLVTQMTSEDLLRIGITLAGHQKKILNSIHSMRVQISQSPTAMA
The following applies: at 10 µM.

Assay [2] concerns the target T2, Ephrin type-B receptor 2 (Homo sapiens) (UniProt P29323).
T2 sequence (whole entry): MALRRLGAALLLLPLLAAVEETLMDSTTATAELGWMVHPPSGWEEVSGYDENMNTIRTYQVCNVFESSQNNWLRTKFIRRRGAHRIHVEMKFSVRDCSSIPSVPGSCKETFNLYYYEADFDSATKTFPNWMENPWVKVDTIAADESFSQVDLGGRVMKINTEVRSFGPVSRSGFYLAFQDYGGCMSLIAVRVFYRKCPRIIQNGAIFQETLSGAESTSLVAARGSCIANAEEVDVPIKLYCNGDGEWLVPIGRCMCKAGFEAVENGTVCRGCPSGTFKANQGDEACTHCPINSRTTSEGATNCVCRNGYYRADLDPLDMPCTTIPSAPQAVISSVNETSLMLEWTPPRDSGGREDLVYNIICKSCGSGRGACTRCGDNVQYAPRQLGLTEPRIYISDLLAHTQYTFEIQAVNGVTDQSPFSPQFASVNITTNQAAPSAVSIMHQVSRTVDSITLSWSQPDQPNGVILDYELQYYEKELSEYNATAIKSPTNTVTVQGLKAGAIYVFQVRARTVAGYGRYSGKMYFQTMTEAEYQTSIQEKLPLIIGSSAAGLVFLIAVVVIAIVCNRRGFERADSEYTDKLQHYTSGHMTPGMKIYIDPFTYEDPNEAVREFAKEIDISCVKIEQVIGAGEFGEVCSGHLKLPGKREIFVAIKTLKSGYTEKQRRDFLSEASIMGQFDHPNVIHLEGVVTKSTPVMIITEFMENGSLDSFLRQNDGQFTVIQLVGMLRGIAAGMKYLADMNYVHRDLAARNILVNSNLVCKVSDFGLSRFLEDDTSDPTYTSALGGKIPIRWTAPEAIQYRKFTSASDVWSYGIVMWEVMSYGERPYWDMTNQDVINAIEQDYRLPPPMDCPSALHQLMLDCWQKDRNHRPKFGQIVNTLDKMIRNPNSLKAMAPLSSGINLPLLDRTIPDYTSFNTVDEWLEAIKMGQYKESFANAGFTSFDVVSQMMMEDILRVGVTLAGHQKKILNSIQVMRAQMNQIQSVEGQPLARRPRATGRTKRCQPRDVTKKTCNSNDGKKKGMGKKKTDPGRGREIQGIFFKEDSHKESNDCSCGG
Particulars: at 1 µM; call rule not given here.

The target of assay [3] is T2, Ephrin type-B receptor 2 (Homo sapiens). The following applies: at 10 µM.
The target of assay [4] is T3, Ephrin type-B receptor 3 (Homo sapiens) (UniProt P54753).
T3 sequence (whole entry): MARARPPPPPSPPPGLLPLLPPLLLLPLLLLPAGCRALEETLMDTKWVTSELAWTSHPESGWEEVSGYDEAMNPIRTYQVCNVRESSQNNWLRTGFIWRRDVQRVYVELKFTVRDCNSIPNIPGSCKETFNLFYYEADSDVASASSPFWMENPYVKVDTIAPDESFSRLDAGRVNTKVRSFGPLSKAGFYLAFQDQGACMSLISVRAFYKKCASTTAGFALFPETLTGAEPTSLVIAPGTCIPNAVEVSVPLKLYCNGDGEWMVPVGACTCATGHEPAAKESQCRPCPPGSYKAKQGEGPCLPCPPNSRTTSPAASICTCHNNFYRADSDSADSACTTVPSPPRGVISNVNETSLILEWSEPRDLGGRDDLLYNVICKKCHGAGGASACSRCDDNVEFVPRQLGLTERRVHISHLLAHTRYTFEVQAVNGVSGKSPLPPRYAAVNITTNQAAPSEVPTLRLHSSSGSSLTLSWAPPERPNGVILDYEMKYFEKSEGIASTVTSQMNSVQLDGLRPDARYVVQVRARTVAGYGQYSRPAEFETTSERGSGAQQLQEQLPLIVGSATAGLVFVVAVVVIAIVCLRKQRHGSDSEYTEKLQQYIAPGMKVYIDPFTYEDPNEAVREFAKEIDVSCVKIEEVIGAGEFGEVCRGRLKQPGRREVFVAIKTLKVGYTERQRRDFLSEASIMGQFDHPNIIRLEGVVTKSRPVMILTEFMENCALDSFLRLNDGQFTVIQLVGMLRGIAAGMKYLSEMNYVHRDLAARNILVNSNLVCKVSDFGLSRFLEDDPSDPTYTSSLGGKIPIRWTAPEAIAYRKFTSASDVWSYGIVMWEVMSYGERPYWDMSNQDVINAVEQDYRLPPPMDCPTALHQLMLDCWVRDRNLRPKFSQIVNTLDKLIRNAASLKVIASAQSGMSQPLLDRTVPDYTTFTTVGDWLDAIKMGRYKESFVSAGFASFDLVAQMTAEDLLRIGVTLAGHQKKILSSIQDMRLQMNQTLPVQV
The following applies: at 1 µM.

The target in assay [5] is T3, Ephrin type-B receptor 3 (Homo sapiens). Particulars: at 10 µM.
For assay [6], the target named is T4, Ephrin type-B receptor 4 (Homo sapiens) (UniProt P54760).
T4 sequence (whole entry): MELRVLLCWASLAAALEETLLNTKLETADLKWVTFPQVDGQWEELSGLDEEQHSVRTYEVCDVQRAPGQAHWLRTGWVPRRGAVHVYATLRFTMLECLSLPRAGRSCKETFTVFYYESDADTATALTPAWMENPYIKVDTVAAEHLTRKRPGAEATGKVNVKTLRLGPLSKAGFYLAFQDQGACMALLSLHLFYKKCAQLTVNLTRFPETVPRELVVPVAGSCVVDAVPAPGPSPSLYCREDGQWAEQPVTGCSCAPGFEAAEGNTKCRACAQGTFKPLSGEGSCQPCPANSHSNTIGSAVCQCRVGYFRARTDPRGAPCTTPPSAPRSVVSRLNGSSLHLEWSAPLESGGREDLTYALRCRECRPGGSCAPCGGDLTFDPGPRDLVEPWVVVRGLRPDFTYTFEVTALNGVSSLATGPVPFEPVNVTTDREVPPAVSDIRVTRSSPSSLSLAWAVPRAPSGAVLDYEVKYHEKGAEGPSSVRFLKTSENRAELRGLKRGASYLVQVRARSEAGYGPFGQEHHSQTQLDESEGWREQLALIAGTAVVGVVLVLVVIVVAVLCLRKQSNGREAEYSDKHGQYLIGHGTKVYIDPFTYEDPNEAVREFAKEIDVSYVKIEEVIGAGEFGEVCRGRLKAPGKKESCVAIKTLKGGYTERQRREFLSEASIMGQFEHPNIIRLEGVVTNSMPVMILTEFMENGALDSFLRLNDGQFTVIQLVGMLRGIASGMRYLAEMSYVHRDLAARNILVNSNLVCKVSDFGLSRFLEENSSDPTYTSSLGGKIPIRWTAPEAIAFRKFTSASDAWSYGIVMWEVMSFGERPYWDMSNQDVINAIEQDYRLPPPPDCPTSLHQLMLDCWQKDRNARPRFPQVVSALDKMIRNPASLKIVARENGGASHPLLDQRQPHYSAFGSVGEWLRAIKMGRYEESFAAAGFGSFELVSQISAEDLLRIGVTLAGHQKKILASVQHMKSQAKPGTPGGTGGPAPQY
The following applies: at 1 µM.

Assay [7] has as its target T4, Ephrin type-B receptor 4 (Homo sapiens). The following applies: at 10 µM.
Assay [8] addresses Receptor tyrosine-protein kinase erbB-4 (Homo sapiens) (UniProt Q15303). Particulars: at 1 µM.
For assay [9] the target is unchanged. Particulars: at 10 µM.
In assay [10] the target is Focal adhesion kinase 1 (Homo sapiens) (UniProt Q05397). The following applies: at 1 µM.

Structures are written as SMILES.

Chain of Receptor tyrosine-protein kinase erbB-4 (Homo sapiens) (Q15303 whole entry): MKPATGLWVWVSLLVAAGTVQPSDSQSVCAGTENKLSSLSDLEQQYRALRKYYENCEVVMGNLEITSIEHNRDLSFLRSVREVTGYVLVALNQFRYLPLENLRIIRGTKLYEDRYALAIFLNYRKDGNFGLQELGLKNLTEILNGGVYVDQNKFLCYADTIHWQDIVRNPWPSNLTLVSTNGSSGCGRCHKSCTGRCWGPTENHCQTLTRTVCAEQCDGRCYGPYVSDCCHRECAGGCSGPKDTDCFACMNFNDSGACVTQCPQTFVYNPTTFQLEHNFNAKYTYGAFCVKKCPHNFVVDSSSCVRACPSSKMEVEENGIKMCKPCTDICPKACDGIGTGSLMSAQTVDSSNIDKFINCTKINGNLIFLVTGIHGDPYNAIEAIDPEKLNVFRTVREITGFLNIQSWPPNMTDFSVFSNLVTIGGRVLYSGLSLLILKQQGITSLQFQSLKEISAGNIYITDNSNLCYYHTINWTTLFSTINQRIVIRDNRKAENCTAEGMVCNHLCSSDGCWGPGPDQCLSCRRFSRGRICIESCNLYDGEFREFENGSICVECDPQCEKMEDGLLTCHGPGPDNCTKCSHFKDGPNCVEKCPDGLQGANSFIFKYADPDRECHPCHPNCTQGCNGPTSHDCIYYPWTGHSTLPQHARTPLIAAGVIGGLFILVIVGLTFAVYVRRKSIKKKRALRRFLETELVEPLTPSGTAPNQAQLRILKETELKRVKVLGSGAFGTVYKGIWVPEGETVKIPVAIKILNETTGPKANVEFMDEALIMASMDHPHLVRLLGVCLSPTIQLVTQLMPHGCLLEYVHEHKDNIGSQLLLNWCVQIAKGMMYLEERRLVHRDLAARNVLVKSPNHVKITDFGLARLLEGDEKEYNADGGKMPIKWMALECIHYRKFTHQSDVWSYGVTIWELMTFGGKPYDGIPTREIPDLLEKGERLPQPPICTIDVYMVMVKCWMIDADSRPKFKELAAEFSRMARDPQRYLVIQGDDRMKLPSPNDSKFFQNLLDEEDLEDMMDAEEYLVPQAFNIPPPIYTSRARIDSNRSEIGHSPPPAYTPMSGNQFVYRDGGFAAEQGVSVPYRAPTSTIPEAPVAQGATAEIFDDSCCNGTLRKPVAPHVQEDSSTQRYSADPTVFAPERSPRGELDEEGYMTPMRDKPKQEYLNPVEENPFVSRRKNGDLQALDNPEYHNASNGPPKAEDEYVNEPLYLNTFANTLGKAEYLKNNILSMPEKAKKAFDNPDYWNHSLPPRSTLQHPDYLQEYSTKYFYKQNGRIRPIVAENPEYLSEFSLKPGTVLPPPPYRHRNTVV
Chain of Focal adhesion kinase 1 (Homo sapiens) (Q05397 2-1052 limits assumed): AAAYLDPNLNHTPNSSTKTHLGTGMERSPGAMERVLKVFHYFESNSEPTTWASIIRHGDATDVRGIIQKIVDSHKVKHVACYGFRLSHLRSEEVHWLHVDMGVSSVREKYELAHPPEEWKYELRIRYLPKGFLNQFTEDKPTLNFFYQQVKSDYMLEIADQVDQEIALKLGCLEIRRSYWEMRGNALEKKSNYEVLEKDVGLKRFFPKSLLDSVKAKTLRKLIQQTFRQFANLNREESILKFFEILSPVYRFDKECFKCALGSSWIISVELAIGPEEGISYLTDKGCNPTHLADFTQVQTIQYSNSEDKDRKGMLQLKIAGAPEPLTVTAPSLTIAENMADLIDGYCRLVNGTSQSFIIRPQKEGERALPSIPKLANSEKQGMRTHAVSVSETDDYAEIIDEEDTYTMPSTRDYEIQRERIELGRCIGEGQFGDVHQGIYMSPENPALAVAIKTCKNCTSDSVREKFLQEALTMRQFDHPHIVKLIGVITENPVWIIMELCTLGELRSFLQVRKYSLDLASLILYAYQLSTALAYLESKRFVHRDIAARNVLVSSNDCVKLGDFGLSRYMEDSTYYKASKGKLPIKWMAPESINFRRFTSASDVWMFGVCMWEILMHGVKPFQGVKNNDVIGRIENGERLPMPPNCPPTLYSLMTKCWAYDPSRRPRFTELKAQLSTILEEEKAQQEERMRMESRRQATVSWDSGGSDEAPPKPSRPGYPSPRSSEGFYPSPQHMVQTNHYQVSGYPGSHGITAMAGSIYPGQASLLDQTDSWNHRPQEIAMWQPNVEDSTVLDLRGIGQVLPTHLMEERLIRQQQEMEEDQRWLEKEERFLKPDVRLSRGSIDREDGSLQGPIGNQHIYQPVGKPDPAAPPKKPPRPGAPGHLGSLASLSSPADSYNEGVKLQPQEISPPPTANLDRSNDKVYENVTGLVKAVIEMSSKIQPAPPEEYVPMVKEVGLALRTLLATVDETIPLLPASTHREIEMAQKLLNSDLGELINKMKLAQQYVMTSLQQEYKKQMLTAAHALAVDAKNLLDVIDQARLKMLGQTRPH

As to `CC(C)n1cnc2c(NCc3ccccc3)nc(NCCCO)nc21`, the residual activity (usually the signal under treatment as a percentage of the control signal) was 79% in assay [1]; 111% in assay [2]; 115% in [3]; 121% (inactive) in assay [4]; 104% in assay [5]; 100% in [6]. Also, the residual activity in [7] is 88%; in assay [8], 52%; in assay [9], 45%; in assay [10] it was 97%.
